High-throughput results deposited in PubChem BioAssay by Broad Institute.
This is a sample that favours compounds with a hit; in the whole collection about 1.1% have one here.
FadD28 FP inh = inhibitors of FadD28 bisubstrate probe binding, primary screen, biochemical, fluorescence polarization, single point; Mycobacterium tuberculosis FadD28 fatty-acid-AMP ligase; inhibition, % at 12.5 µM; 360,000 tested, 0.22% active; AID 588549, 2011; in the data active = inhibition above about 8.5%, passing the limit was not always enough; inconclusive = no clear call, values can overlap the other calls
BioA inh = M. tuberculosis BioA enzyme inhibitors, primary screen, biochemical, plate reader, single point, HTS. 7,8-diaminopelargonic acid synthase BioA (Mycobacterium tuberculosis). purified M. tuberculosis BioA enzyme. inhibition, % at 9.99 µM. 360,000 tested, 0.096% active. AID 602481, 2012; in the data active = inhibition above about 40%; inconclusive = no clear call, values can overlap the other calls
TcdB inh = TcdB glycohydrolase inhibitors, primary screen, biochemical, single point, plate reader | TcdB glycohydrolase enzymatic assay | inhibition, % at 9.99 µM | 350,000 tested, 0.24% active; in the data active = inhibition above about 10%
Target sequence (P18177 whole entry, looked up): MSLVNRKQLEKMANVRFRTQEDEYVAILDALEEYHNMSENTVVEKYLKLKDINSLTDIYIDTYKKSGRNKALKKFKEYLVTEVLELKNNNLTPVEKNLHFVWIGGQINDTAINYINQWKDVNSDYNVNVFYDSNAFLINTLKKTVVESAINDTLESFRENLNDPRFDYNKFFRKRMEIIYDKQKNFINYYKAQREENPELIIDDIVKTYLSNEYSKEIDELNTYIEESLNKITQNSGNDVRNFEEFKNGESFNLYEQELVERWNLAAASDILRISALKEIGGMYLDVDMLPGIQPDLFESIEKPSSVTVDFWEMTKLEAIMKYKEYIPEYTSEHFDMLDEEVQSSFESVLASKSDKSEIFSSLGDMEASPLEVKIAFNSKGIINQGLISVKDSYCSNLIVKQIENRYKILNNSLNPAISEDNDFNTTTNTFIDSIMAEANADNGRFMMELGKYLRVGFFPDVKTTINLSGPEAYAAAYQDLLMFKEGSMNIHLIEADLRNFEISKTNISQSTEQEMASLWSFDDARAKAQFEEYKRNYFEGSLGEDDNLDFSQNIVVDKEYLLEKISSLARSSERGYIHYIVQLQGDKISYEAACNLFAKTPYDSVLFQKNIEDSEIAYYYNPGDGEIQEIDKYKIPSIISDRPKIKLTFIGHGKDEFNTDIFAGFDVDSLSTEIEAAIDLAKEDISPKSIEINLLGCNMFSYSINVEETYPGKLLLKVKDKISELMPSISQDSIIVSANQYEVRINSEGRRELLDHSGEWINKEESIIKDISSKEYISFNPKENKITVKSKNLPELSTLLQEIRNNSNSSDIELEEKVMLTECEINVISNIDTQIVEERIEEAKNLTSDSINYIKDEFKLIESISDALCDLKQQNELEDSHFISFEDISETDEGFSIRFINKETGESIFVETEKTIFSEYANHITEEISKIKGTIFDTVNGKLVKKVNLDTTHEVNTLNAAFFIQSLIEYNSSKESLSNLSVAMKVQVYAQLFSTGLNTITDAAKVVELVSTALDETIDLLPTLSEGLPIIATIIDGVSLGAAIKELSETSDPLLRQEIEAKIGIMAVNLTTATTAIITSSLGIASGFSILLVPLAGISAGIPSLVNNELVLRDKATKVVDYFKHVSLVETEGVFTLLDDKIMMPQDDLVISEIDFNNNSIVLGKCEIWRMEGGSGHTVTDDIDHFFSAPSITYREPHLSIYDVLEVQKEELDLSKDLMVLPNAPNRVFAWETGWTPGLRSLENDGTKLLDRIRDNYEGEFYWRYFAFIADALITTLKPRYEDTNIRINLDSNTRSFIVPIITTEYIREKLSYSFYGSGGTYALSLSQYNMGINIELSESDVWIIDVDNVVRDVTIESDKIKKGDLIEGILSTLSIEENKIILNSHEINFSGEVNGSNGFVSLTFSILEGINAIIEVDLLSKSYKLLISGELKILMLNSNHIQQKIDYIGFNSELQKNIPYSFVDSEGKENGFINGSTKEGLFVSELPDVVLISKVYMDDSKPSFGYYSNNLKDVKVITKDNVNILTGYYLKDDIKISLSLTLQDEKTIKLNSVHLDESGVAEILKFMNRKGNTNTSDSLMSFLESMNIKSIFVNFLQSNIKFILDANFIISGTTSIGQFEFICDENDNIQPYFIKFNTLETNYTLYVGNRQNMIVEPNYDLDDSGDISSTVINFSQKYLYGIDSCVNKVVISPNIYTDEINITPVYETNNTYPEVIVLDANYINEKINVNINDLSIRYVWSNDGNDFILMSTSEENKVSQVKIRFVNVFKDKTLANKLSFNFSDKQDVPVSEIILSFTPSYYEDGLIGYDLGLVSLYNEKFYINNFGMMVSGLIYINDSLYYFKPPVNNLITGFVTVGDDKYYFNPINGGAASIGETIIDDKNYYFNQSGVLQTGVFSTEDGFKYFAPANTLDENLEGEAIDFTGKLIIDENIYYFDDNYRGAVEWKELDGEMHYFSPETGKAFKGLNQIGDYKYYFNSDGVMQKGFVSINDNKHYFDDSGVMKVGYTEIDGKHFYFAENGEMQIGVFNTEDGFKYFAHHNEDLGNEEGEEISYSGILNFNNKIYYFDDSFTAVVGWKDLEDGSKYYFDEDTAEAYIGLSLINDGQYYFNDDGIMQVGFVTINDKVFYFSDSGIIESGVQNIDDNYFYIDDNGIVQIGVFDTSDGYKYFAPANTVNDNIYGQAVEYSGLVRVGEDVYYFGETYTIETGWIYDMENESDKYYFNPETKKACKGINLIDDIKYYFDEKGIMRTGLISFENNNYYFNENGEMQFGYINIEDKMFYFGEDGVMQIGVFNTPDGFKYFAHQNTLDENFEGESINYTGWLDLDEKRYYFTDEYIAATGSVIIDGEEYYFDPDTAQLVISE
PfHsp40 rescue = rescue of yeast from PfHsp40 toxicity, primary screen, S. cerevisiae, ATP luminescence. S. cerevisiae expressing PfHsp40, growth rescue. growth rescue, % at 12.5 µM. 340,000 tested, 0.68% active. AID 504582, 2011; in the data active = growth rescue above about 28%, passing the limit was not always enough; inconclusive = no clear call, values can overlap the other calls;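 also: yeast W303a lacking pdr1 and pdr3 grown in galactose medium; growth measured after three days at 30 °C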
PrP UTR inh = inhibition of PrP 5' UTR reporter expression; 340,000 tested, 0.35% active; inhibition, % (test concentration not listed); cell-based PrP 5' UTR mRNA reporter, plate reader; in the data active = inhibition above about 52%; also: 0 = median of the neutral control wells
* marks the source's active call; other numbers are inactive results; ? = inconclusive; nt = no result shown.

SMILES | FadD28 FP inh | BioA inh | TcdB inh | PfHsp40 rescue | PrP UTR inh
O=c1[nH]c(/C=C\c2ccc(O)c(Cl)c2)nc(O)c1[N+](=O)[O-] | 1 | -5 | 12* | -1 | 2
CCN1C(=O)[C@H]2[C@H]3CN=C(SCc4ccccc4)N3[C@@](Cc3ccccc3)(C(=O)OC)[C@H]2C1=O | 0 | 1 | 1 | -1 | -17
Cc1ccc(S(=O)(=O)Nc2ccc3c(c2)C(=O)N([C@H](C)CO)C[C@@H](C)[C@@H](CN(C)C(=O)c2ccccc2)OCCCC[C@H](C)O3)cc1 | nt | 0 | 0 | nt | nt
S=C(NCCc1ccc(Cl)cc1)Nc1ccc(Cl)cc1Cl | -2 | nt | nt | 70* | -24
C[C@@H]1CN([C@H](C)CO)C(=O)c2cc(/C=C/c3ccccc3)cnc2O[C@@H]1CN(C)C(=O)c1cnccn1 | nt | -2 | 1 | nt | nt
CCC(=O)Nc1ccc2c(c1)C(=O)N(C)[C@H]1CC[C@@H](CC(=O)NCc3ccc(OC)cc3)O[C@H]1CO2 | nt | 1 | 0 | nt | nt
Oc1ccc(/C=N/n2cc(-c3ccccc3)[nH]c2=S)cc1 | 3 | nt | 14* | 0 | 17
Cc1ccc(CSc2nc3nc(C)cc(C)c3c(=O)[nH]2)cc1 | -1 | -1 | 13* | -1 | -10
O=C(NCc1ccccc1)C1CCCN(S(=O)(=O)c2cccnc2)C1 (centres undefined) | -1 | -2 | nt | -2 | -6
CNC(C)c1cc(OC)ccc1OC (centres undefined) | -1 | 0 | nt | 45* | -28
COc1ccc(C(=O)Nc2ccc3ncccc3c2)cc1 | -5 | 21 | 1 | 0 | -19
C[C@H](CO)N1C[C@H](C)[C@@H](CN(C)Cc2ccncc2)Oc2ccc(NC(=O)C3CC3)cc2CC1=O | nt | 25 | 0 | nt | nt
COc1cc(/C=C2/C(=O)NN(c3ccc(Cl)c(Cl)c3)C2=O)cc([N+](=O)[O-])c1O | 28* | 0 | 1 | 2 | nt
CCOC(=O)C1Nc2ccc(C(=O)O)cc2C2C=CCC12 (centres undefined) | 21* | -1 | -1 | 2 | -20
Nc1nnc(SCCCOc2ccc(F)cc2)s1 | 13* | -2 | 2 | 0 | -18
CSc1ccc(Cl)c(C(=O)Nc2ccc(Cl)cn2)c1 | -2 | -2 | 0 | 0 | -12
Cc1cccc(NC(=O)Cn2c(=O)oc3ccccc32)c1 | 35* | 0 | nt | 0 | -7
CCN(CC)S(=O)(=O)c1cc(C(=O)OCC(=O)Nc2c(F)cccc2F)ccc1F | -5 | 0 | 0 | 1 | -21
C[C@H]1CN([C@@H](C)CO)C(=O)Cc2cc(NC(=O)NC3CCCCC3)ccc2O[C@@H]1CN(C)S(=O)(=O)c1ccccc1 | nt | 1 | 0 | nt | nt
COc1ccc(NC(=O)N(C)C[C@H]2Oc3c(NS(=O)(=O)c4cn(C)cn4)cccc3C(=O)N([C@@H](C)CO)C[C@H]2C)cc1 | nt | 0 | -5 | nt | nt
C[C@@H]1CN([C@@H](C)CO)C(=O)c2cc(N(C)C)ccc2O[C@@H](C)CCCCO[C@@H]1CN(C)C(=O)NC1CCCCC1 | nt | -2 | -25 | nt | nt
O=C(C[C@H]1C=C[C@@H](NC(=O)NC2CCCC2)[C@@H](CO)O1)NCc1ccc(F)cc1 | nt | -1 | 0 | nt | nt
Cc1cc(C)cc(N(CC(=O)N2CCc3ccccc32)S(=O)(=O)c2c(C)noc2C)c1 | -1 | -1 | 1 | 0 | -5
Cc1ccc(S(=O)(=O)N(CC(=O)NCc2cccs2)c2ccccc2)cc1 | 0 | 0 | 1 | 42* | -18
O=C(C[C@@H]1CC[C@@H]2[C@H](COC[C@@H](O)CN2C(=O)Nc2ccc(Cl)c(Cl)c2)O1)NCc1ccncc1 | nt | -1 | 11* | nt | nt
SMILES | FadD28 FP inh | BioA inh | TcdB inh | PfHsp40 rescue | PrP UTR inh
O=C(Nc1ccccc1O)c1ccccc1O | -3 | 0 | nt | 0 | -28
O=c1c2ccccc2nc(/C=C/c2ccccc2)n1-c1ccccc1O | -4 | 3 | 3 | 4 | nt
O=C1NC(=Nc2ccccc2Cl)S/C1=C\c1cc([N+](=O)[O-])ccc1O | 30* | 3 | -3 | 0 | -20
O=C(c1c(F)c(F)c(F)c(F)c1F)N1CCN(c2cccc(C(F)(F)F)c2)CC1 | -3 | -1 | nt | -1 | -11
CC1=NN(c2ccc([N+](=O)[O-])cc2)C(=O)C1 | 14* | 1 | 1 | -1 | -23
COc1cc(C2c3cc4c(cc3CC3COC(=O)C32)OCO4)cc(OC)c1O (centres undefined) | -2 | nt | -19 | -1 | 38
COCC(=O)N1CC[C@@H]2[C@H]1c1cc(-c3ccc(OC)cc3)ccc1N(C)[C@H]2CO | nt | 2 | 17* | nt | nt
CC(C)(C)NC(=O)c1cnn(-c2ccccc2)c1NC(=O)c1ccccc1 | -3 | 0 | 1 | 0 | -25
C[C@@H]1CN([C@@H](C)CO)C(=O)CCCn2cc(nn2)CO[C@@H]1CN(C)Cc1ccc(C(=O)Nc2ccccc2N)cc1 | nt | -1 | 0 | nt | nt
N#Cc1c(C#N)c(-c2ccccc2)n(-c2ccc(C(=O)O)cc2)c1N | 12* | 1 | nt | 0 | -10
O=S(=O)(Nc1ccccc1C(F)(F)F)c1ccc(-c2ccccn2)s1 | 1 | 0 | 2 | 28* | -22
CCCNC(=O)C1(C)CCCN(C(=O)c2ccccc2OC(F)(F)F)C1 (centres undefined) | 0 | 0 | 12* | nt | nt
CC(=O)N(c1ccccc1C)S(=O)(=O)c1ccc(Cl)cc1 | -1 | nt | 11* | -1 | 9
COc1ccc(CN=Cc2c(C(=O)O)[nH]c3ccccc23)cc1 | -4 | nt | 2 | 0 | -10
CCN(CC)c1ccc(/C=N/NC(=O)c2cccc(S(=O)(=O)Nc3ccccc3OC)c2)cc1 | 2 | nt | 0 | 0 | -18
CCc1cccc2c(C(=O)COC(=O)c3ccc([N+](=O)[O-])s3)c[nH]c12 | 33* | nt | 0 | 37* | -12
Cc1ccc(/C=C(\C#N)C(=O)Nc2ccccn2)o1 | -2 | 0 | 17* | 0 | -97
O=C(CCN1C(=O)/C(=C/c2ccco2)SC1=S)Nc1ccc(C(=O)O)c(O)c1 | 11* | 1 | 0 | 15 | 3
CC(=NNc1nc2ccccc2s1)c1ccncn1 | 3 | nt | 0 | 150* | -60
O=C(C[C@@H]1CC[C@H]2[C@@H](COC[C@@H](O)CN2Cc2ccc(Oc3ccccc3)cc2)O1)Nc1nccs1 | nt | -1 | 27* | nt | nt
C[C@@H]1CN([C@@H](C)CO)C(=O)c2cc(NC(=O)NC3CCCCC3)ccc2O[C@@H]1CN(C)C | nt | 0 | -1 | nt | nt
O=C(COc1ccccc1)Nc1ccc(N2CCCCC2)cc1 | 0 | -3 | 0 | 0 | -13
Cc1nc2c(ccc3nc(NC(=O)Cc4ccccc4)sc32)s1 | -8 | 0 | 1 | 29* | -19
O=C(C[C@H]1C[C@@H]2c3cc(NC(=O)NC4CCCCC4)ccc3O[C@@H]2[C@H](CO)O1)NC1CCCCC1 | nt | nt | 0 | nt | nt
